Screening results from PubChem.
A selection: hits, their analogues and other compounds. The true share with any hit is near 2%.
Calb FLC: affects C. albicans growth with fluconazole; C. albicans CaCi-2 (fluconazole-resistant clinical isolate) + fluconazole, Alamar Blue growth, 48 h; hit rate 0.57% among 300,000; growth inhibition, % (test concentration not listed);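 active means growth inhibition above about 58% in most replicates, limit read from the data, passing the limit was not always enough; inconclusive means exactly half the replicates above a set limit; inactive means most replicates below a set limit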;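 further: all wells also contain fluconazole at 8 µg/ml as a sub-toxic cotreatment; 0% = median of DMSO wells and 100% = median of geldanamycin control wells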
Beta cell apopt: beta cell apoptosis inhibition; protection from apoptosis, % (concentration not given with the values); hit rate 0.8% among 300,000; INS-1E cytokine-induced death, ATP luminescence, 48 h; percent of positive-control rescue, neutral wells zero; AID 435005;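 active means Every replicate reaches about 75%, or at least half do and their mean reaches it too, limit read from the data; inconclusive means At least half of replicates reach the limit but their mean does not; inactive means Under half of replicates reach the limit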;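 further: 0% = cytokine-treated negative control wells and 100% = positive control rescue; higher means more ATP so stronger rescue from cytokine killing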
Jurkat NFkB inh: inhibitors of the PMA/ionomycin-induced NF-kB reporter in Jurkat cells; PMA/ionomycin-induced NF-kB luciferase reporter, luminescence; inhibition, % at 4 µM; hit rate 0.53% among 330,000; in the data active means inhibition above about 50%
697 NFkB inh: lowers PMA/ionomycin-induced NF-kB signal in 697 B cells. 697 B-cell NF-kB luciferase reporter, 16 h. inhibition, % at 4 µM. hit rate 0.33% among 330,000. AID 435022; in the data active means inhibition above about 35%
Shn3 3UTR inh: Schnurri-3 reporter inhibition in Clone20 osteoblasts. Clone20 osteoblast Shn3 3'UTR firefly luciferase, 24 h. inhibition, % at 12.5 µM. hit rate 0.52% among 360,000;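 active means mean inhibition of at least 75% with every replicate also reaching 75%; inconclusive means mean inhibition at least 75% but some replicate below; inactive means mean inhibition below 75%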;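 further: 0% = median of neutral control wells and 100% = pilot-screen positive control compound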
Active calls of the source: *; ? = inconclusive; · = not tested or not shown.

SMILES	Calb FLC	Beta cell apopt	Jurkat NFkB inh	697 NFkB inh	Shn3 3UTR inh
O=C(Nc1ccccc1)OCN1C(=O)c2ccccc2C1=O	69*	-3	-9	5	-11
C[C@@H]1CN(C(=O)c2nc3ccc(Cl)cn3c2CN2CCc3sccc3C2)C[C@H](C)O1	-14	-7	4	16	-9
COc1ccccc1N1CCN(c2ncc(C(=O)N3CCN(c4cccc(Cl)c4)CC3)c3ccccc23)CC1	4	89*	29	-23	93*
Cc1ccc(C2=CSC3=NNC4(CCCCC4)NN23)cc1	111*	0	-33	-20	-54
CCC(=O)c1cn(CC(=O)Nc2ccccc2Cl)c2ccccc12	-1	0	-2	-3	89*
C=CCOc1ccccc1/C=N/NC(=O)c1ccc(Cl)cc1Cl	?	1	-11	-3	-7
Cc1ccc(N/C(N)=N/c2nc(C)cc(C)n2)cc1	-13	-4	3	4	17
COCCCNC(=O)c1c(N)n(/N=C/c2cccnc2)c2nc3ccccc3nc12	-1	·	25	4	-2
CCOc1ccc(OCc2ccc(C(=O)NN=Cc3ccc[nH]3)cc2)cc1	·	123*	-16	-87	82
CC(C)C[C@H]1CN=C(Nc2ccccc2)N1CC1CCCC1	-8	13	9	13	2
CC1CCCCC1NS(=O)(=O)c1ccc(S(=O)(=O)NCc2ccncc2)cc1 (configuration not stated)	-7	77*	48	24	·
CN(C)CCCN(C(=O)c1ccc(S(=O)(=O)N2CCc3ccccc3C2)cc1)c1nc2ccc(F)cc2s1	-2	62	16	-57	-3
Cc1nnc(N/N=C/c2cc([N+](=O)[O-])c(N3CCC(C)CC3)cc2N2CCC(C)CC2)n1N	-10	115*	6	2	66
CCOc1ccc(-c2cncc3nccn23)cc1	·	·	·	·	-16
CN1CCc2cc3c(c4c2[C@H]1[C@H](O)c1ccccc1-4)OCO3	95*	72	-14	-10	-45
Cc1ccc2nc(NC(=O)C3CCN(S(=O)(=O)c4cc([N+](=O)[O-])ccc4Cl)CC3)sc2c1	7	4	3	-46	65
Brc1csc(/C=N/Nc2nc3ccccc3s2)c1	11	16	-140	-239	-54
CCN(CC(=O)Nc1ccc(NC(C)=O)cc1)C(=O)CCCOc1ccc(C(C)(C)C)cc1	3	93*	19	-9	9
CCOc1ccccc1C(=O)N/N=C/c1ccoc1	104*	-6	5	17	-4
COc1ccc(Oc2nc(SC)nc3ccsc23)cc1	-23	-6	17	-36	-1
COc1cnc(-c2ccccn2)nc1N(C)C	6	81*	16	5	89*
CN1CCN(S(=O)(=O)c2ccc(Sc3nnnn3-c3ccccc3)c([N+](=O)[O-])c2)CC1	15	·	16	15	87*
COc1ccc(S(=O)(=O)Nc2ccc3c(c2)C(=O)N([C@H](C)CO)C[C@H](C)[C@@H](CN(C)C(=O)Nc2ccc(C(F)(F)F)cc2)OCCCC[C@H](C)O3)cc1	·	·	·	·	8
COc1ccc(F)cc1Cn1nc(C(=O)O)c2ccccc2c1=O	7	6	6	-9	22
C=C[C@H](CC(C)C)N(Cc1ccccc1)S(=O)(=O)N(Cc1ccc(OC)cc1)[C@H](C=C)CC(C)C	·	115*	-6	-5	40
SMILES	Calb FLC	Beta cell apopt	Jurkat NFkB inh	697 NFkB inh	Shn3 3UTR inh
Cc1ccc(NC(CC(=O)c2ccccc2)c2ccc(F)cc2)cc1 (configuration not stated)	1	-9	-1	-1	-15
Cc1ccc(CS(=O)Cc2ccc(C(=O)NCCc3ccccc3)o2)cc1 (configuration not stated)	-17	5	-3	-25	-9
O=C(Oc1c(Cl)cc(Cl)c2cccnc12)c1ccco1	101*	91*	-29	-57	64
Cc1ccc([C@@H]2CC=C(C(=O)O)[C@H](c3cccc(Cl)c3)N2S(=O)(=O)c2ccccc2C)cc1	·	-9	-9	-2	-7
CCCn1c(N)c(C(=O)COC(=O)c2c(C)noc2C)c(=O)n(C)c1=O	100*	4	10	6	-1
CCCc1c(C(=O)N/N=C(/C)c2ccncc2)nnn1-c1nonc1N	-7	-1	27	19	15
Cc1ccn2c(NCc3ccccc3)c(-c3cccc(SC4CCCCC4)c3)nc2c1	·	-1	14	4	-17
Cc1cc(Nc2ccccc2C(=O)O)n2ncnc2n1	·	·	·	·	-15
CC1/C(=N/O)CC(c2ccco2)NC1c1ccco1 (configuration not stated)	-6	2	4	12	2
O=C1/C(=N\S(=O)(=O)c2cccs2)C([n+]2ccc(CCCc3ccccc3)cc2)=C([O-])c2ccccc21	-4	104*	28	-5	·
N#Cc1ccc(-c2ccccc2)nc1SCC(=O)c1cccc(Cl)c1	3	-7	-6	4	-25
CCCNc1nc2c(c(=O)n(C)c(=O)n2C)n1CCc1ccccc1	-18	35	18	-40	57
CCOc1ccc(S(=O)(=O)N(C)c2ccc(OCC(=O)Nc3nc4ccccc4s3)cc2)cc1	-3	92*	11	-1	?
Cc1nc(Nc2ccc(S(=O)(=O)N3CCCCC3C)cc2)c2nnn(Cc3ccccc3)c2n1 (configuration not stated)	3	76*	14	-52	74
Cc1cccc(C)c1NC1=NC(=S)N(c2ccccc2)C12CCOC(C)(C)C2 (configuration not stated)	7	-1	3	-3	9
COc1ccc(C(=O)Nc2ccc(Cl)c(S(=O)(=O)Nc3ccccc3OC)c2)cc1	18	-2	10	-36	72
C/C(=N\NC(=O)c1ccn(C)n1)c1ccco1	-5	-4	-29	-30	-85
CC(C)C(=O)NC(=S)/C=C1/N(C)c2ccccc2C1(C)C	-11	109*	32	-13	71
Nc1ccc(C(=O)N/N=C\c2cc(N=Nc3cccc4ccccc34)ccc2O)cc1	32	70	7	-57	89*
CN=c1scc(-c2ccc(F)cc2)n1/N=C/c1ccc(O)c(O)c1	·	·	33	-147	89*
Cc1ccc(S(=O)(=O)N[C@H](C(=O)OCC(=O)NC(=O)C2CCCCC2)C(C)C)cc1	·	-6	-9	-19	2
CN1/C(=C\C(=O)c2cncc(Br)c2)C(C)(C)c2ccccc21	16	101*	10	-46	73
Cc1nc2c(-c3ccc(Cl)cc3)c(C)[nH]n2c(=O)c1Cc1ccccc1	-4	98*	4	16	38
O=C(N/N=C(\c1ccccc1)c1ccccn1)c1ccccc1Cl	23	94*	45	-16	95*
Cc1cc(Sc2ncnc(N)c2[N+](=O)[O-])ncn1	101*	-41	4	-10	99*
SMILES	Calb FLC	Beta cell apopt	Jurkat NFkB inh	697 NFkB inh	Shn3 3UTR inh
COC(=O)c1ccc(NS(=O)(=O)c2cc(-c3cc(C)no3)ccc2OC)cc1	88*	17	47	-38	-11
CCCCC[C@@H]1C=C(C(=O)O)[C@H](c2cccc(C)c2)N1S(=O)(=O)c1ccc(C)cc1	·	-5	-3	-5	-8
CC1CCN(S(=O)(=O)N2CCN(C(=O)c3ccc4c(c3)OCO4)CC2)CC1	-21	6	-7	-3	3
CCN(CC)c1c([N+](=O)[O-])c(=O)n(C)c2ccccc12	0	-1	-5	8	-8
Cc1cccc(C)c1NC(=S)NC(=O)c1cccc(Cl)c1	·	·	·	·	-11
c1csc(CCNc2ncnc3sc4c(c23)CCC4)c1	34	·	31	-12	88*
COc1ccc(NC(=O)CN(C)C(=O)CCc2c[nH]c3ccccc23)cc1	-21	-2	13	3	-5
Cc1cccc(/C=C/C(=O)c2cc(Br)ccc(=O)c2O)c1	100*	38	7	-6	5
